# Data: PubChem BioAssay AID651658 (Broad Institute, 2012)
# Hit rate of the full screen: of about 340,000 compounds, about 5,100 (1.5%) were called active.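 The calls were made as follows: active = mean Tm shift, scaled 0 neutral to 100 positive control, at about 1.3% or above, every replicate too (limit read from the data); inconclusive = no clear call, values can overlap the other calls; inactive = the rest.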 The entries come from a sample that favours actives as a whole.
# Target: Fibroblast growth factor 22 (Homo sapiens) (UniProt Q9HCT0)
# Assay: FGF22 ligand-induced thermal stabilization – biophysical, thermal shift, single point, FGF22 synaptogenesis inhibitor project, primary screen (AID 651658)
# Settings: recombinant FGF22 thermal shift, SYPRO orange fluorescence; at 9.99 µM; stronger effect = higher value; percent of sucrose octasulfate shift, DMSO zero
# Fibroblast growth factor 22 (Homo sapiens), sequence (Q9HCT0 whole entry, looked up): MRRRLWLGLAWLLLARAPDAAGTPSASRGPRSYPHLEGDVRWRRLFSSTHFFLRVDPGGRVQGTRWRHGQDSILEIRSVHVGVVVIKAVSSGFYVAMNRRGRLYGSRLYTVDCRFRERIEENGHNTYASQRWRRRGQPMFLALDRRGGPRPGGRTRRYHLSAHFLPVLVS
row,SMILES,"activity (Tm shift, normalised)"
1,COC(=O)[C@]1(C)N[C@H](CN(C)C(=O)c2ccc(C(C)(C)C)cc2)[C@@H]2C(=O)N(C)C(=O)[C@@H]21,0.232% (inactive)
2,Cc1cc(=O)[nH]c(SCC(=O)Nc2ccc(Br)cc2)n1,-0.265% (inactive)
3,C[C@@H](NC(=O)C[C@H]1C=C[C@H](NC(=O)C2CCOCC2)[C@H](CO)O1)c1ccccc1,-0.059% (inactive)
4,CO[C@@H]1CN(C)C(=O)c2ccc(NS(C)(=O)=O)cc2OC[C@@H](C)N(C(=O)C2CCOCC2)C[C@@H]1C,-0.055% (inactive)
5,CCCC#Cc1cnc2c(c1)C(=O)N([C@H](C)CO)C[C@H](C)[C@H](CN(C)C(=O)Cc1ccncc1)O2,0.077% (inactive)
6,CCN(CC(=O)Nc1cccc(S(N)(=O)=O)c1)Cc1nc2ccccc2c(=O)[nH]1,42.3% (inactive)
7,C[C@H]1CN([C@@H](C)CO)C(=O)Cc2cc(NC(=O)Cn3cnnn3)ccc2O[C@H]1CN(C)Cc1ccc(C(=O)O)cc1,-0.049% (inactive)
8,COC(=O)C1=CN(c2ccc(F)c(F)c2)C=C(C(=O)OC)C1c1ccc([N+](=O)[O-])cc1,0.128% (inactive)
9,CC(=O)O[C@]1(C(C)=O)CC[C@H]2[C@@H]3C=C(C)C4=CC(=O)CC[C@]4(C)[C@H]3CC[C@@]21C,-0.13% (inactive)
10,COc1cc(NC(=O)c2ccc3c(c2)OCO3)ccc1NC(=O)c1cccs1,1.67% (active)
11,C[C@@H]1CN([C@H](C)CO)C(=O)c2cc(NS(=O)(=O)c3ccccc3)ccc2O[C@@H](C)CCCCO[C@H]1CN(C)S(=O)(=O)c1ccc(Cl)cc1,-0.893% (inactive)
12,Cc1ccc(NS(=O)(=O)c2ccc(C(=O)NCCCN3CCOCC3)cc2)cc1,-0.45% (inactive)
13,CNC(=O)C[C@H]1C(=O)N(Cc2ccccc2)C[C@@H]1CSC,0.23% (inactive)
14,COc1ccc(Cl)cc1NC(=O)CN(C)C(=O)c1cc(-c2cccs2)nn1-c1ccccc1,0.161% (inactive)
15,Cc1nn(Cc2ccccc2)c(C)c1C(=O)NCCN1C(=O)S/C(=C\c2ccc(F)cc2)C1=O,0.11% (inactive)
16,COc1cccc(S(=O)(=O)N[C@@H]2C=C[C@H](CC(=O)NC3CCC3)O[C@H]2CO)c1,0.557% (inactive)
17,Cc1cccc(CN2CCN(C3CN(Cc4cn(Cc5cc(C)cc(C)c5)nn4)S(=O)(=O)C3)CC2)c1 (stereo unspecified),-0.326% (inactive)
18,CC(=O)N(C)C[C@@H]1Oc2cc(-c3ccncc3)ccc2S(=O)(=O)N([C@@H](C)CO)C[C@H]1C,-0.496% (inactive)

row,SMILES,"activity (Tm shift, normalised)"
1,C[C@@H]1CCCCO[C@H](CN(C)S(=O)(=O)c2ccccc2)[C@@H](C)CN([C@@H](C)CO)C(=O)c2cc(NS(=O)(=O)c3ccccc3)ccc2O1,-0.644% (inactive)
2,Cn1cccc1/C=C1\SC(=O)N(CC(=O)Nc2ccc(F)cc2)C1=O,43% (active)
3,O=C(Nc1ccccc1Cl)NC1(C(=O)N2CCOCC2)CCCCC1,-0.339% (inactive)
4,Cc1oc(-c2ccccc2F)nc1CS(=O)CC(=O)NCCN1CCCCC1C (stereo unspecified),-0.146% (inactive)
5,COc1ccc2c3c([nH]c2c1)[C@H](CO)N(C(=O)C1CCCCC1)CC31CCN(C(=O)c2ccncc2)CC1,-0.034% (inactive)
6,Cc1cc([N+](=O)[O-])ccc1NS(=O)(=O)c1ccccc1,1.12% (inactive)
7,O=C(C[C@H]1CC[C@H](NC(=O)c2ccc(F)cc2)[C@@H](CO)O1)NCCc1ccncc1,-0.269% (inactive)
8,CCCOc1ccc(NC(=O)CC2C(=O)N(C)C(=S)N2Cc2ccc3c(c2)OCO3)cc1 (stereo unspecified),2.52% (active)
9,CC(=O)N1CCN(C(=O)C2(NC(=O)Nc3ccc(C)cc3)CCCCC2)CC1,-0.042% (inactive)
10,COc1cccc(/C=N/Nc2ccc(S(=O)(=O)Nc3ccccc3C(=O)O)cc2[N+](=O)[O-])c1O,0.209% (inactive)
11,COc1ccc(OCCCn2cccc2/C=C2/C(=N)N3OC(C)=CC3=NC2=O)cc1,43.6% (active)
12,CC(C)NC(=O)N1CC2(C1)[C@H](c1ccccc1)[C@H](CO)N2C(=O)C1CCOCC1,-0.068% (inactive)
13,COc1ccc(NC(=O)CSc2nc(SC)ns2)c(OC)c1,0.019% (inactive)
14,CC(C(=O)O)n1cnc2sc3c(c2c1=O)CCCC3 (stereo unspecified),43.5% (active)
15,CCOC(=O)C1(C)NC(c2ccco2)C2C(=O)N(c3ccccc3)C(=O)C21 (stereo unspecified),0.052% (inactive)
16,O=C(Oc1ccc(C(=S)N2CCOCC2)cc1)c1ccc(F)cc1,-0.154% (inactive)
17,CN(C)C(=O)C[C@H]1CC[C@H](NC(=O)NC2CCCC2)[C@@H](CO)O1,-0.127% (inactive)
18,CC[C@@]1(C(=O)OC)N[C@H](CN(C)C(C)=O)[C@@H]2C(=O)N(C)C(=O)[C@@H]21,43.4% (active)
